Screens from PubChem.
An excerpt weighted towards active compounds, which were near 14% of everything screened.
NS1 inh = inhibitors of influenza NS1 protein function; 0.4% of 270,000 active; Potency, µM (doses to about 46.1 µM), for inactives: at the highest dose activity, positive = more growth; calls by dose curve; further: potency means the concentration at half of the fitted maximal effect; actives are rising curves; nearly all actives have a fitted effect of over 50% in size
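Read-out: OD600 growth recovery of NS1-expressing budding yeast. Cells grown overnight at 30C in -URA glucose medium, washed, resuspended and diluted 1:100 in 2% galactose assay medium, pH 6.0. Same strain lacking NS1 served as positive control.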
Giardia FBPA inh = blocks Giardia fructose-bisphosphate aldolase activity; A8B2U2; purified Giardia FBPA; Potency, µM (highest dose often 59.6 µM), for the others: at the highest dose activity, negative = inhibition, actives largely listed as inhibitors; 0.71% of 290,000 active; AID 2451; further: potency means the concentration at half of the fitted maximal effect; on the % scale 0 is the no-effect control and ±100 the full control effect; nearly all actives have a fitted effect of over 55% in size
Target sequence (A8B2U2 whole entry, looked up): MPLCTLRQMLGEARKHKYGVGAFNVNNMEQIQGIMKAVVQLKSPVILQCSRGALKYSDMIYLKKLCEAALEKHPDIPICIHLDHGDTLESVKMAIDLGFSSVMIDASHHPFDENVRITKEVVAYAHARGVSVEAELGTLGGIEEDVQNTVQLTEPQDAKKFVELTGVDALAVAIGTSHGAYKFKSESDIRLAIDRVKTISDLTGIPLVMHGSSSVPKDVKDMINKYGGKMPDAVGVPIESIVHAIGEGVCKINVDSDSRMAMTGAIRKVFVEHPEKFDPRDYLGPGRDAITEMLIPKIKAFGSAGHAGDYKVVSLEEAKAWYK
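Giardia FBPA (40 nM reagent) was preincubated 10 min at RT with compound (up to 57.5 uM final), then substrate plus GAPDH/TPI/NAD/arsenate coupling system with diaphorase/resazurin was added; resorufin fluorescence (525/598 nm) was read after 20 min.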
LmPK inh = LmPK (Leishmania mexicana) enzyme inhibition; purified LmPK, Kinase-Glo ATP luminescence, 1 h; Potency, µM (doses to about 57.5 µM), without a hit: top-dose activity change, negative = inhibition, usual class: inhibitors; 0.37% of 290,000 active; Q27686; further: potency means the concentration at half of the fitted maximal effect; on the % scale 0 is the no-effect control and ±100 the full control effect
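0.1 nM LmPK, 0.5 mM PEP, 0.1 mM ADP; 50 mM imidazole pH 7.2, 7 mM MgCl2, 50 mM KCl; 1 h RT. Kinase-Glo luminescence readout, normalized to no-enzyme (full inhibition) and uninhibited wells.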
Cycloheximide cs = affects cycloheximide protein synthesis inhibition readout, counter-screen; AID 2314; 12% of 300,000 active; cell reporter, cycloheximide protein synthesis inhibition counterscreen; max response, %; in the data active means max response mostly above about 13%, no sharp cut-off; inactive means mostly below about 14%; further: read at 38.3 µM for the half of the compounds with a filed dose; 0% is about no effect
Shiga inhibitor = blocks Shiga toxin action in Vero cells. Vero cells, Shiga toxin protein synthesis inhibition reporter. inhibition, % at 38.7 µM. 9.2% of 290,000 active; in the data active means inhibition mostly above about 28%, no sharp cut-off; inactive means mostly below about 43%; further: 0% is about no effect
Active calls of the source: *; / = no result shown; [ ] = dose if it differs, or a comment. Unless noted, the call rests on the fitted dose curve; in most records, active means well fitted curve in the direction sought with a large enough effect; inconclusive means small, poorly fitted or top-dose-only effect, or another doubt; inactive means no such curve, though single readings can be large; an effect the other way counts as inactive or inconclusive.

SMILES	NS1 inh	Giardia FBPA inh	LmPK inh	Cycloheximide cs	Shiga inhibitor
COc1ccc(N2CCN(C(=O)c3ccc(NS(=O)(=O)c4ccc(F)cc4)cc3)CC2)cc1	1.8%	-3.1%	2.7%	13.4	43.0
CC(C)Cc1cc(CNC(=O)C2CCC(=O)N(Cc3cccc(C(F)(F)F)c3)C2)on1 (stereo unspecified)	14.1%	/	-4.2%	0.5	12.5
Cc1nn(-c2ccccc2)c(Cl)c1/C=N/Nc1ccc(Cl)c(C(=O)O)c1	5.8%	0.9%	2.1%	87.4*	98.3*
Cc1cc(/C=C(\C#N)C(=O)NCc2cccs2)c(C)n1-c1ccccc1F	5.2%	3.2%	1.6%	52.1*	80.0*
Cc1cc(NC(=O)CSc2nc3c(cc2C#N)CCC3)no1	9.9%	-9.7%	-2.8%	28.7*	97.1*
O=C(Nc1cccc(Cl)c1)Nc1ccccc1C(=O)O	6.3%	-18.3%	-29.6%	23.9*	47.0*
CC1(C(=O)O)CCC(C(=O)Nc2ccc(OC(F)(F)Cl)cc2)C1(C)C (stereo unspecified)	-0.7%	-5.8%	-1.1%	-2.4	-6.1
CCOC(=O)/C(=N\Nc1ccccc1)N1CC1	-7.0%	1.8%	13.1%	19.4*	62.6
COc1ccc(-n2ccn(CC(=O)Nc3ccc(OC)cc3OC)c(=O)c2=O)cc1	-0.5%	10.5%	-2.2%	16.3	-5.7
Cc1cc(C)n2nc(C(F)(F)F)c(-c3ccccc3)c2n1	3.0%	8.4%	2.0%	-2.4	6.6
COc1cccc(C(=O)O/N=C(\N)Cc2ccc(Cl)cc2)c1	-70.9%	5.0%	-2.6%	14.2	18.6
Cc1ccc(NC(=O)N2CCN(C(=O)c3ccco3)CC2)cc1Cl	-3.2%	-9.4%	-2.4%	-3.6	-4.5
CCSc1nnc(NC(=O)CCn2c(=O)oc3ccccc32)s1	3.9%	4.9%	-0.1%	-1.4	-14.7
C[C@H](NC(=O)[C@@H]1Cc2ccccc2CN1)C(=O)Nc1ccc2c(c1)OCO2	-9.4%	/	1.5%	29.8*	24.8
Cc1ccccc1NC(=O)NCCCCc1ccccc1	-43.2%	2.2%	-0.4%	2.7	38.6*
CCOC(=O)c1ccc2[nH]c3c(c2c1)CCCC3O (stereo unspecified)	-5.0%	-4.7%	-1.3%	23.9*	35.0
CCc1ccc(C(=O)NCc2ccc(Cl)cc2)cc1	13.1%	1.3%	-0.7%	15.0*	36.6
O=C(NCCCc1ccccc1)c1ccc(Br)o1	-90.4%	5.6%	-3.9%	30.7*	53.3
COc1ccc(/C=N\NC(=O)c2ccccc2)cc1COc1ccccc1	-4.9%	0.4%	0.0%	25.1*	44.8*
COc1cc(NC(=O)c2cccs2)ccc1NC(=O)c1cc2ccccc2o1	13.9%	6.0%	0.6%	-4.3	11.0
C=CC[C@](C)(O)c1ccccc1	/	-0.9%	/	/	/
O=c1cc(CF)[nH]c(=S)[nH]1	5.6%	/	/	/	/
CC(C)(C)C(=O)OC/C(N)=N/OC(=O)c1ccccc1	-4.5%	3.8%	3.3%	39.6*	30.8
O=C(O)CCCC(=O)Nc1ccc(OCc2nc3ccccc3s2)cc1	0.0%	12.4%	-3.2%	49.9*	98.1*
Nc1c(C(=O)O)ccc2c1C(=O)c1ccccc1C2=O	/	1.1%	-23.3%	1.4	21.7
SMILES	NS1 inh	Giardia FBPA inh	LmPK inh	Cycloheximide cs	Shiga inhibitor
C[C@@H](NC(=O)[C@@H]1Cc2ccccc2CN1)C(=O)Nc1ccc2c(c1)OCCO2	21.1%	-28.6%	-2.1%	26.6*	67.5*
O=C(NCCCc1ccccc1)c1cccs1	-12.6%	-0.2%	-3.9%	33.7*	54.9*
CCOc1cccc(C(=O)Nc2ccncc2)c1	/	3.2%	-2.5%	-0.6	-2.3
O=C(CCCOc1ccccc1)Nc1ncccn1	4.9%	7.2%	-1.6%	31.5*	37.6*
Cc1nnc(NC(=O)CSc2nccn2C)s1	-4.0%[9.22 µM]	-19.1%	-2.3%	-1.1	-5.4
Cc1ccc(/C=N\Nc2nc3ccc(Cl)cc3[nH]2)o1	-41.3%	-5.7%	3.0%	41.1*	119.2*
CN(CCN1CCOCC1)Cc1nc(-c2ccccc2)no1	1.2%	-2.3%	-2.1%	12.0*	13.8
COC(=O)CN(c1ccc(OCc2ccccc2)cc1)S(C)(=O)=O	-8.4%	-0.2%	1.8%	-3.3	34.3
COC(=O)[C@H](COC(C)(C)C)NC(=O)O[C@@H]1Cc2cc(OC)ccc2O[C@H]1c1cccc(OC)c1	/	-5.5%	/	/	/
COc1cccc(CNc2nc(-c3cccnc3)nc3ccccc23)c1	/	-7.2%	4.3%	-5.0	-10.0
Cc1[nH]c(=O)[nH]c(=O)c1/C=N/NC(=O)[C@@H](N)CC(C)C	0.4%	-7.4%	-4.4%	16.3*	29.7
Cc1ccc(SC[C@H](c2ccccc2)N2CCN(C)CCC2=O)cc1	-4.8%	3.1%	0.6%	43.9*	97.3*
O=C(N/C=C/c1ccccc1)Nc1ccc(Cl)cc1	-46.6%	1.5%	0.7%	74.2*	198.0*
NC(=O)N/N=C/c1ccc(-c2ccc([N+](=O)[O-])cc2)o1	2.6%	-3.2%	-6.7%	25.1*	24.9
O=C(Nc1ccccc1Cl)c1csc(-c2cccnc2)n1	-2.3%	0.5%	-2.5%	29.2*	40.6*
Cn1ccnc1SCC(=O)Nc1nc2ccccc2s1	-4.6%	5.8%	-2.1%	34.2*	71.8*
Cc1ccc(SCC(=O)Nc2ccc(S(=O)(=O)Nc3ncccn3)cc2)cc1	0.8%	14.5%	10.2%	2.7	-1.9
N/C(Cc1ccc([N+](=O)[O-])cc1)=N\OC(=O)c1ccco1	-2.6%	3.0%	3.1%	34.7*	35.3*
CC/C(=N\Nc1ccccc1)c1c(O)n(C)c(=O)n(C)c1=O	2.1%	-1.2%	2.1%	-7.5	-6.1
COc1ccccc1Nc1nc(N)nc(CSc2nccc(C)n2)n1	-8.6%	-1.9%	-8.8%	-1.9	-2.6
O=C(O)CC(CC(=O)N1CCN(C(=O)c2ccco2)CC1)c1ccccc1 (stereo unspecified)	-0.2%	/	5.7%	10.5	2.8
Cc1cc(C)n(C(=O)CCC2COc3ccccc3O2)n1 (stereo unspecified)	-7.4%	0.6%	0.2%	10.6*	35.3
CCOC(=O)C1(Cc2cccc(OC)c2)CCCN(S(=O)(=O)N(C)C)C1 (stereo unspecified)	-1.3%	0.8%	-1.1%	-1.9	-7.5
OCc1cc([C@@H](O)CNCCCCCCOCCCCc2ccccc2)ccc1O	/	-0.6%	/	/	/
Cc1ccc(NC(=O)N/C=C/c2ccc(Cl)cc2)cc1	21.4%	/	2.7%	54.7	28.8
Cc1cccc(C(=O)N/N=C/c2ccncc2)c1	-7.6%	2.0%	-9.4%	14.0*	5.7
CCn1c(C)nc2cc(C(=O)N/N=C/c3ccc(O)cc3)ccc21	-0.1%	0.4%	-0.9%	-2.1	11.3
